The values that follow come from PubChem BioAssay (Tox21).

Assay [1] can be described thus: qHTS assay to identify small molecule agonists of the hypoxia (HIF-1) signaling pathway - cell viability counter screen (AID 1224844; calls by dose curve; also: nearly all actives have a fitted effect of over 50% in size; also: potency is read from the fitted curve at half-maximal effect). A digest of the protocol: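 HRE-bla ME-180 cells in medium with 0.5% dialyzed FBS were preincubated 5 hrs at 37C, exposed to compounds for 17 hrs, then viability was read as CellTiter-Glo luminescence after 30 min at room temperature, in the reporter wells.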
A general note: In qHTS, concentration-response curves come from the screen itself.

Assay [2] is described as follows: qHTS assay to identify small molecule agonists of H2AX (AID 1224845; active = well fitted activation curve with a large enough effect in the signal ratio in the repeat runs, not every such curve was filed as active; the % refers to the signal ratio; also: potency is read from the fitted curve at half-maximal effect). A digest of the protocol: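 Wild-type CHO-K1 cells, plated overnight, exposed 3hr at 37C to 15 concentrations (0.76% DMSO final). Lysed, then HTRF anti-pH2AX (S139) cryptate and anti-H2AX-d2 antibodies, 24 hr room temperature; 665/620 nm emission read.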
Assay [3] is described as follows: qHTS assay to identify small molecule agonists of the hypoxia (HIF-1) signaling pathway (AID 1224846; active = well fitted activation curve with a large enough effect in the signal ratio in the repeat runs, not every such curve was filed as active; the % refers to the signal ratio). A digest of the protocol: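 HRE-bla ME-180 cells (beta-lactamase reporter under hypoxia response element) were plated at 2,000 cells/well in medium with 0.5% dialyzed FBS, rested 5 hrs, then given compounds in DMSO for 17 hrs at 37C, 5% CO2. Reporter induction was read with CCF4-AM FRET substrate.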

The nature of assay [4]: qHTS assay to identify small molecule antagonists of the estrogen related receptor (ERR) signaling pathway from Tox21 library (AID 1224848). Also: nearly all actives have a fitted effect of over 50% in size. A digest of the protocol: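 ERR reporter cell line (from NTP) seeded 2,000 cells/well, rested 6 h at 37 C/5% CO2, then pin-dosed with compounds in DMSO. After 18 h at 37 C, ONE-Glo added; luminescence read after 30 min at room temperature.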

Assay [5] can be described thus: qHTS assay to identify small molecule agonists of the estrogen related receptor (ERR) signaling pathway from Tox21 library (AID 1224849; calls by dose curve; also: nearly all actives have a fitted effect of over 15% in size). The note with it: ERR reporter cell line, ONE-Glo luciferase, 18 h. A digest of the protocol: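 ERR reporter cell line (NTP) seeded, rested 6 h at 37 C/5% CO2, then pinned with Tox21 compounds in DMSO. After 18 h at 37 C, ONE-Glo luciferase luminescence was read following 30 min at room temperature.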

The nature of assay [6]: qHTS RealTime-Glo MT Cell Viability Assay in HepG2 cells - 24 hour (AID 1224867). Also: nearly all actives have a fitted effect of over 50% in size. A digest of the protocol: (§1)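 Cells + NanoLuc/prosubstrate dispensed (600 cells/well) → 5 h at 37 C/5% CO2 → compounds in DMSO transferred → 40 h incubation at 37 C, luminescence read at 0, 8, 16, 24, 32, 40 h.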
The nature of assay [7]: qHTS RealTime-Glo MT Cell Viability Assay in HEK293 cells - 32 hour (AID 1224868). Also: nearly all actives have a fitted effect of over 50% in size. Also: potency is read from the fitted curve at half-maximal effect. A digest of the protocol:
(§2)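 Tox21 10K qHTS, HEK293, 600 cells/well, RealTime-Glo reagent co-dispensed with cells; 5 h preincubation, compound by pintool, 37 C, luminescence at 0–40 h.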

Assay [8] is described as follows: A CellTox Green Cytotoxicity Assay to monitor cytotoxicity in HEK293 cells - 0 hour (AID 1224869). Also: nearly all actives have a fitted effect of over 50% in size. A digest of the protocol: (§3)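 HEK293 cells premixed with CellTox Green dye were seeded at 600 cells/well and left 5 h at 37 C/5% CO2 before pin transfer of 23 nL compound in DMSO. Fluorescence from dye bound to dead-cell DNA was read during 40 h treatment.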
Assay [9] can be described thus: A CellTox Green Cytotoxicity Assay to monitor cytotoxicity in HEK293 cells - 40 hour (AID 1224871). Also: nearly all actives have a fitted effect of over 45% in size. Also: potency is read from the fitted curve at half-maximal effect. The essentials: as §3
Assay [10] is described as follows: qHTS RealTime-Glo MT Cell Viability Assay in HEK293 cells - 16 hour (AID 1224872). Also: nearly all actives have a fitted effect of over 50% in size. Also: potency is read from the fitted curve at half-maximal effect. A digest of the protocol: as §2
The nature of assay [11]: qHTS RealTime-Glo MT Cell Viability Assay in HepG2 cells - 8 hour (AID 1224873). Also: nearly all actives have a fitted effect of over 55% in size. The essentials: (§4)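 HepG2 cells (600/well) mixed with RealTime-Glo MT reagent, settled 5 h at 37 C/5% CO2 before compound addition. Nonlytic NanoLuc luminescence from viable-cell prosubstrate reduction read repeatedly during 40 h treatment at 37 C.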
The nature of assay [12]: qHTS RealTime-Glo MT Cell Viability Assay in HEK293 cells - 40 hour (AID 1224874). Also: nearly all actives have a fitted effect of over 50% in size. Also: potency is read from the fitted curve at half-maximal effect. The note with it: RealTime-Glo luminescence; max response: stronger effect = lower value. A digest of the protocol:
(§5)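 HEK293 cells mixed with RealTime-Glo reagents (NanoLuc plus cell-permeant prosubstrate) at 600 cells/well, preincubated 5 h at 37 C/5% CO2, then given 23 nL compound in DMSO. Nonlytic luminescence from viable cells was read at 0, 8, 16, 24, 32 and 40 h.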

A short description of assay [13]: A CellTox Green Cytotoxicity Assay to monitor cytotoxicity in HEK293 cells - 24 hour (AID 1224875). Also: nearly all actives have a fitted effect of over 45% in size. A digest of the protocol:
as §3

Assay [14] can be described thus: A CellTox Green Cytotoxicity Assay to monitor cytotoxicity in HepG2 cells - 16 hour (AID 1224876). Also: nearly all actives have a fitted effect of over 45% in size. Also: potency is read from the fitted curve at half-maximal effect. A digest of the protocol: (§6)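 HepG2 cells were seeded together with the CellTox Green dye at 600 cells/well, left 5 h at 37 C/5% CO2, then given compounds in DMSO. Fluorescence from dye bound to dead-cell DNA was read repeatedly over 40 h of treatment at 37 C.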
Assay [15] in a line: qHTS RealTime-Glo MT Cell Viability Assay in HepG2 cells - 32 hour (AID 1224877). Also: nearly all actives have a fitted effect of over 55% in size. The essentials:
as §1

A short description of assay [16]: A CellTox Green Cytotoxicity Assay to monitor cytotoxicity in HepG2 cells - 40 hour (AID 1224879). Also: nearly all actives have a fitted effect of over 40% in size. Also: potency is read from the fitted curve at half-maximal effect. A digest of the protocol: as §6
The nature of assay [17]: qHTS RealTime-Glo MT Cell Viability Assay in HEK293 cells - 0 hour (AID 1224880). Also: top concentration of the series differs between compounds; nearly all actives have a fitted effect of over 45% in size. The essentials:
as §5

Assay [18] can be described thus: qHTS assay to identify small molecule agonists of H2AX - cell viability counter screen (AID 1224847; calls by dose curve; also: nearly all actives have a fitted effect of over 30% in size; also: potency is read from the fitted curve at half-maximal effect). A digest of the protocol:
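Quantitative HTS viability measurement: CHO-K1 wild-type cells in serum (10% FBS) medium, short 3 hr drug exposure at 37C with 0.76% DMSO, CellTiter-Glo luminescent detection.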

A short description of assay [19]: A CellTox Green Cytotoxicity Assay to monitor cytotoxicity in HepG2 cells - 24 hour (AID 1224878). Also: nearly all actives have a fitted effect of over 45% in size. Also: potency is read from the fitted curve at half-maximal effect. A digest of the protocol: as §6
A short description of assay [20]: qHTS RealTime-Glo MT Cell Viability Assay in HepG2 cells - 40 hour (AID 1224870). Also: nearly all actives have a fitted effect of over 50% in size. The essentials:
as §4

“And” between values parts separate entries of the source, which are not always exact repeats. Identical values can stand only once. Inconclusive results are not listed. A structure can be active in one record and inactive in another. The source made the active and inactive calls. Unless noted, calls follow the shape of the dose curve; as a rule, active = well fitted curve in the direction sought with a large enough effect in the repeat runs; inconclusive = weak or mixed curves; inactive = no such curve, though single readings can be large; an effect the other way counts as inactive or inconclusive.
% is scaled to controls: 0 for no effect and ±100 for the full control effect.

With `CC(C)=CC1C(C(=O)OCc2cccc(Oc3ccccc3)c2)C1(C)C` (centres undefined), the Potency entry in assay [1], in assay [2], in [4], in assay [6], in [7] and in [8] was “inactive” throughout. The Potency result in assay [9], in assay [10], in assay [11], in assay [13], in [14] and in assay [15] was “inactive” throughout. Moreover, the Potency result in [16] and in assay [17] was “inactive” each time. Further, the molecule was called inactive in [3]. Also, the values for the activity change, positive = activation in assay [5] (at 42.5 µM (top of the series)) and in assay [5] (at 92.4 µM (top of the series)) were -0.963% (inactive) and -0.843% (inactive), respectively. For the same molecule, the max response in [12] is -1.31% (inactive) and -6.07% (inactive).

For `CCCCCCCCCc1ccc(O)cc1`, the Potency in assay [1] is 39.3 µM (active) and 54.9 µM (active); in assay [2] it was 102 µM (active) and 101 µM (active); in assay [18], 90.7 µM (active) and 101 µM (active); in [7], 9.87 µM (active) and 5.49 µM (active); in [9] it was 44.1 µM (active) and inactive; in assay [10], 6.99 µM (active) and 4.36 µM (active). The Potency in assay [12] is 11.1 µM (active) and 6.92 µM (active); in assay [14] it was 39.3 µM (active); in assay [19], 44.1 µM (active) and 38.9 µM (active); in assay [16], 24.8 µM (active). The Potency result in [6], in [8], in assay [11], in [15] and in assay [17] was “inactive” in each case.

For the molecule `C[N+](C)(C)CC(=O)O`, the Potency entry in assay [1], in assay [2], in assay [18], in assay [6], in [7] and in [8] was “inactive” in each case. For the same molecule, the Potency result in [20], in assay [9], in assay [10], in [11], in [13] and in assay [14] was “inactive” each time. For the same molecule, the Potency entry in assay [15] and in [17] was “inactive” each time. In addition, in assay [12], the max response is 5.5% (inactive) and 7.98% (inactive).

`NN=C(N)N`: the Potency entry in assay [1], in assay [2], in [18], in assay [6], in assay [7] and in assay [8] was “inactive” throughout. Besides, the Potency result in assay [20], in assay [9], in assay [10], in assay [11], in assay [13] and in [14] was “inactive” each time. Moreover, the Potency result in assay [15], in assay [19] and in assay [17] was “inactive” throughout. In addition, the max response in [12] is -2.73% (inactive) and -1.15% (inactive).

Regarding `CCOP(=S)(OCC)SCn1c(=O)oc2cc(Cl)ccc21`, the Potency entry in assay [1], in assay [2], in assay [6], in [8], in assay [20] and in assay [9] was “inactive” each time. For the same molecule, the Potency entry in assay [13], in assay [14], in [15], in assay [19], in assay [16] and in assay [17] was “inactive” throughout. The outcome in [3] was inactive. For the same molecule, the Potency in [7] is 29.5 µM (active); in assay [10] it was 26.3 µM (active) and 19.5 µM (active); in [12], 29.5 µM (active).

Take `CCCCCCCCCC(CC)c1ccc(S(=O)(=O)O)cc1` (centres undefined): the Potency result in [2], in assay [6], in assay [8], in assay [20], in assay [10] and in [11] was “inactive” each time. For the same molecule, the Potency entry in [15] and in assay [17] was “inactive” each time. Further, in assay [3], the result was inactive. Besides, the Potency is 39.3 µM (active) and inactive in [7]; 44.1 µM (active) in assay [12]; 49 µM (active) and 16.9 µM (active) and 42 µM (active) in assay [14]; 21.3 µM (active) and 38.9 µM (active) in [16]. Besides, the max response in assay [12] is -25.5% (inactive) and -23.7% (inactive) and -24.7% (inactive).
